USP10 block: blocks human USP10 ubiquitin-rhodamine cleavage; Q14694; purified USP10, Ub-rhodamine fluorescence, 60 min; AID 1645856; 1.1% of 47,000 active; inhibition, % at 20 µM
USP7 inh: human USP7 deubiquitinase inhibition | 0.3% of 47,000 active | purified USP7, Ub-rhodamine cleavage fluorescence | inhibition, % at 20 µM
USP8 inh: blocks human USP8 ubiquitin-rhodamine cleavage | AID 1645853 | purified USP8, Ub-rhodamine cleavage fluorescence, 30 min | 4.2% of 47,000 active | inhibition, % at 20 µM | P40818
UCHL1 block: inhibitors of human UCHL1 deubiquitinase | purified UCHL1, Ub-rhodamine cleavage fluorescence | inhibition, % at 20 µM | 0.2% of 47,000 active | AID 1645859
Target sequence (P09936 whole entry, looked up): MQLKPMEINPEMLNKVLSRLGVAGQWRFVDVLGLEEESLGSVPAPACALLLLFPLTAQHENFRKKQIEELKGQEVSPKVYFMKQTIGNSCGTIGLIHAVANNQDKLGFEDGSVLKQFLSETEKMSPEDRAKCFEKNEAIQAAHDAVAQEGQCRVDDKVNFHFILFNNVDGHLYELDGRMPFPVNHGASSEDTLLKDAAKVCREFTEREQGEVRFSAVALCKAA
An asterisk follows results filed as active. A selection: hits, their analogues and other compounds. The true share with any hit is near 4.6%. No stated cut-off is given here; in the data, active means inhibition above about 30%; inactive means the rest.

SMILES	USP10 block	USP7 inh	USP8 inh	UCHL1 block
CN1[C@@H](CCC(=O)N2CCN(c3ccccn3)CC2)CNC(=O)[C@@H]2[C@H]1CCN2C1CCOCC1	-2	-13	69*	12
COc1ccc(C(c2c[nH]c3ccccc23)c2c[nH]c3ccccc23)cc1O	-7	-2	38*	1
CCCn1c(=O)n(CC(=O)c2ccccc2F)c2c(C(N)=O)nc(-c3ccco3)nc21	-3	7	59*	2
O=C(COc1ccc(N2CC(C(=O)NCc3ccccc3)CC2=O)cc1)Nc1ccccc1Cl (configuration not stated)	49*	26	59*	0
Nc1cccnc1Sc1ccccn1	-5	-57	40*	-27
O=S(=O)(c1ccc(F)cc1)c1nc(-c2ccco2)oc1SCc1ccc(F)cc1	1	-83	15	4
CCOC(=O)C1CCN(C(=O)c2ccc3c(c2)NC(=O)C(CS(=O)(=O)Cc2ccccc2Cl)N3)CC1 (configuration not stated)	-12	-14	49*	-3
COc1cc(C(C)=O)ccc1OCC(=O)N1c2ccccc2SCC1c1ccccc1 (configuration not stated)	1	0	0	1
COc1ccc(NC(=O)N(C2=NCCC2)c2ccccc2)cc1	2	0	-3	1
COc1cc2c(=O)n(CC3CCCO3)c(=O)n(CC(=O)c3ccc4c(c3)OCO4)c2cc1OC (configuration not stated)	33*	-5	47*	-3
COc1ccc(CCNC(=O)c2c(N)n(-c3cccc(Cl)c3)c3nc4ccccc4nc23)cc1	4	-6	62*	7
N#Cc1cccc(C(=O)N2CCC3(CC2)OC(=O)Nc2ccccc23)c1	0	6	2	1
COC(=O)c1ccc(C(=O)Nc2ccc3sccc3c2)cc1	6	8	31*	10
CCOc1cccc2c1OC(C)(C)[C@H]1CC3(CCN(C(=O)c4ccc(NC(C)=O)nc4)CC3)CO[C@H]21	-1	0	1	-2
Clc1ccc2nc(COc3ccccc3Cc3ccccc3)[nH]c2c1	9	-8	63*	4
CCc1nc(-c2c(C)cc(C)nc2NC(=O)c2ccc(F)cc2)no1	0	-2	10	1
O=C(Cc1cc(-c2ccccc2)on1)NCc1ccc(Cl)cc1	12	16	36*	0
O=C(Nc1cccc(C(F)(F)F)c1)c1ccc2c(c1)SC1=NS(=O)(=O)CCN12	3	-2	0	-1
Cc1cccc(NCc2cc(=O)n3cccc(C)c3n2)c1C	-5	-1	-6	-3
COc1ccccc1Nc1ccc(NS(=O)(=O)c2cccc(C#N)c2)cc1	13	-9	-153	5
Cc1ccc(CSc2nc3ccccc3c(=O)[nH]2)cc1	6	4	6	0
COc1ccc(-c2cc(C)no2)cc1S(=O)(=O)Nc1ccc(-c2ccno2)cc1	4	1	59*	1
Cc1ccc(C(CC(=O)NCc2ccc3c(c2)OCO3)n2cccc2)cc1 (configuration not stated)	5	-11	-42	2
Cc1ccc(-c2c(C)noc2C)cc1S(=O)(=O)N1CCN(C)CC1	-5	-2	-45	-2
Cc1nn(-c2ccccc2)c2[nH]c(=O)c(CNCCN3CCOCC3)cc12	2	6	22	2
SMILES	USP10 block	USP7 inh	USP8 inh	UCHL1 block
CCN1CCc2nc(NC(=O)COc3ccc(Nc4ccccc4)cc3)sc2C1	4	6	79*	7
Cc1nn(-c2ccc(Cl)cc2)c2[nH]c(=O)c(CNc3ccccc3)cc12	6	5	80*	2
CCOc1ccc2ncc(S(=O)(=O)c3ccccc3)c(Nc3ccc(C)cc3)c2c1	2	11	-9	8
Cc1ccccc1NC(=O)Nc1cccc(-c2nnc(-c3ccccc3)o2)c1	25	8	51*	1
CN1[C@@H](CCC(=O)N2CCCC2)CNC(=O)[C@@H]2[C@H]1CCN2Cc1ccccc1	2	-1	22	4
O=C(/C=C/c1cnc2ccccc2c1)NCc1ccccc1	3	4	3	-1
O=C(Cn1cc(C(=O)C(F)(F)F)c2ccccc21)N1CCc2ccccc21	16	10	68*	2
CO/C=C/C(=O)c1cc2cnc3c(=N)cc(NC(C)=O)c([nH]1)c23	-7	-29	42*	10
COc1ccc2c(c1)c(CC(=O)Nc1ccc3c(c1)OCCO3)c(C)n2C(=O)c1ccc(Cl)cc1	8	-2	5	4
CCOc1ccc2[nH]c3c(NCCCN4CCOCC4)ncnc3c2c1	3	5	-1	2
Cc1nc(-c2cccc(N3CC(C(=O)NC4CCCC4)CC3=O)c2)no1 (configuration not stated)	-2	-1	3	1
Cc1c(Cl)cccc1NC(=O)C1CCCN(c2nnc(-n3cccc3)s2)C1 (configuration not stated)	13	6	60*	2
Cc1nc(N2CCOCC2)ncc1-c1cc(=O)[nH]c(N2c3ccccc3CC2C)n1 (configuration not stated)	8	9	12	4
O=C(NCCc1ccc(Cl)cc1)c1cccc(-n2cnc3cccnc32)c1	-14	-9	-7	-5
O=C(NCCc1ccccn1)c1cc(-c2ccccc2)n[nH]1	0	1	-2	0
CC(C)CC1NC(=O)C2CCCN2C1=O (configuration not stated)	17	-115	54*	41*
O=C(Nc1ccccc1N1CCOCC1)Nc1cccc2ccccc12	2	0	27	-3
Cc1c(Cl)cccc1NC(=O)CSc1nc2cn(C)nc2c(=O)n1CC1CC1	-4	-11	43*	1
CC1=C[C@H]2N(c3ccc(C)cc31)[C@H](C(=O)C(C)(C)C)[C@@H](C(=O)c1ccccc1)[C@]21C(=O)Nc2ccccc21	-10	-6	80*	-5
CN(C(=O)c1cccnc1-c1nc2ccccc2s1)c1ccccc1	1	0	-21	2
O=C(CNC(=O)c1ccc(F)c(F)c1)Nc1nc2ccccc2[nH]1	3	7	7	0
CC(=O)Nc1ccc(NC(=O)C(C)Nc2ccc(Oc3ccccc3)cc2)cc1 (configuration not stated)	0	-3	61*	8
Cn1ccc2c(cc(C(=O)NCc3ccc(F)c(Cl)c3)n2C)c1=O	-3	-2	-2	-3
C=C[C@]1(C)CC[C@]2(C)[C@@H](C1)[C@@H](O)C[C@H]1[C@]3(C)CCC[C@@]12OC3=O	38*	0	0	-1
O=C(Cc1ccccc1)Nc1nc(-c2ccccc2)ns1	3	-2	0	4
Cc1ccccc1NC(=O)c1c(O)c2cnn(Cc3ccccc3)c2[nH]c1=O	13	7	83*	3
Cc1cccc(-c2noc(-c3nn(-c4cccc(C)c4)ccc3=O)n2)c1	5	-14	5	8
O=C1c2[nH]nc(-c3ccccc3O)c2C(c2ccc(F)cc2)N1Cc1ccco1 (configuration not stated)	18	9	71*	12
COc1cccc(CNC(=O)c2cccc(S(=O)(=O)N3CCc4ccccc43)c2)c1	4	5	-7	5

Assay outcomes as filed in PubChem.
